BRCT PPI red – disrupts BRCA1 BRCT binding to phosphoprotein, red fluorophore readout; BRCT-phosphopeptide binding, red fluorescence polarization; 75,000 compounds, 0.03% hits; AID 892; P38398; Potency, µM (series often up to 76.9 µM), for the others: top-dose activity change, negative = inhibition, actives largely listed as inhibitors; note: % is set by controls: 0 for no effect and ±100 for the full control effect
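Fluorescence polarization: 100 nM His-tagged BRCA1 BRCT with 100 nM TAMRA-labelled phospho-BACH1 decapeptide, phosphate buffer pH 7.3 with 150 mM NaCl, DTT, 0.01% Tween 20; 12 min RT. Binding inhibition seen as FP decrease.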
ALOX15 inhib – blocks human 15-lipoxygenase activity. P16050. purified 15hLO-1, xylenol orange hydroperoxide absorbance. Potency, µM (highest dose often 57.1 µM), for the others: top-dose activity change, negative = inhibition, usual class: inhibitors. 74,000 compounds, 1.4% hits. AID 887; note: potency is the fitted concentration of half-maximal effect; % is set by controls: 0 for no effect and ±100 for the full control effect; nearly all actives have a fitted effect of over 55% in size
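Purified human 15hLO-1 (40 nM final) in 25 mM Hepes pH 7.5, 0.01% Triton X-100 was preincubated with compound 15 min at room temperature, then reacted 6 min with 50 uM arachidonic acid; hydroperoxide detected by Fe-XO, 573/405 nm absorbance ratio.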
BRCT PPI green – BRCA1 BRCT-phosphoprotein interaction inhibition | 75,000 compounds, 0.05% hits | P38398 | BRCA1 BRCT-phosphopeptide binding, green fluorescence polarization | Potency, µM (titrated, usually from 76.9 µM), inactives show top-dose activity change, negative = inhibition, most hits filed as inhibitors;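 note: potency is the fitted concentration of half-maximal effect; plate controls were peptide without protein for full effect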
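Compounds were incubated for 12 min at room temperature with a complex of 100 nM fluorescein-tagged pBACH1 decapeptide and 250 nM His-tagged BRCT protein. Buffer was phosphate pH 7.3 with EDTA, DTT and Tween 20. Disruption of binding lowers the polarization signal.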
YjeE inh – displaces an ADP probe from E. coli YjeE (TsaE). P0AF67. purified YjeE enzyme, qHTS inhibition assay. Potency, µM. 71,000 compounds, 0.05% hits
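Purified YjeE (10 uM) with BODIPY Texas Red-labeled ADP probe (2 uM); compounds pin-transferred, 15 min at room temperature. Binding inhibition read as decreased fluorescence polarization; ADP titration as control.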
ERK AVP inh – blocks ERK signaling stimulated by vasopressin. HEK293-V1b, vasopressin-stimulated pERK AlphaScreen. Potency, µM (titrated, usually from 57.5 µM), for inactives: at the top dose activity, negative = inhibition, hits mostly inhibitors. 72,000 compounds, 0.99% hits; note: potency is the fitted concentration of half-maximal effect; % is set by controls: 0 for no effect and ±100 for the full control effect; nearly all actives have a fitted effect of over 55% in size
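Phosphorylated ERK1/2 detected via AlphaScreen bead proximity in lysates of V1b-expressing HEK293 cells given 25 nM vasopressin for 5 min after 30 min compound exposure (37 °C). AC50 from Hill equation; basal DMSO 0%, vasopressin 100%.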
DNA Pol III inh – inhibitors of bacterial DNA polymerase III holoenzyme; reconstituted DNA polymerase III holoenzyme replication, biochemical; Potency, µM (highest dose often 57.1 µM), inactives show at the top dose activity change, negative = inhibition; 71,000 compounds, 0.25% hits; note: potency is the fitted concentration of half-maximal effect; % is set by controls: 0 for no effect and ±100 for the full control effect
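Reconstituted *E. coli* holoenzyme (0.35 nM Pol III, 1 nM beta, 154 nM SSB, 2 nM primase) was preincubated with compound for 15 min at RT. Synthesis on 1.4 nM ssM13Gori ran 35 min, then was stopped with PicoGreen/EDTA and read as dsDNA fluorescence.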
* marks the source's active call; other numbers are inactive results; i = inactive; ? = inconclusive; . = no result given; [ ] = another dose, or the depositor's remark. Compounds with a hit are over-represented: about 2.4% of the library has one in this group of screens. Calls come from the whole dose curve; as a rule, active = well fitted curve in the direction sought with a large enough effect; inconclusive = small, poorly fitted or top-dose-only effect, or another doubt; inactive = no such curve, though single readings can be large; an effect the other way counts as inactive or inconclusive.

SMILES | BRCT PPI red | ALOX15 inhib | BRCT PPI green | YjeE inh | ERK AVP inh | DNA Pol III inh
O=C(Cc1ccccc1)Nc1ccc(-c2nnc(-c3ccco3)o2)cc1 | -1% | -3% | 0% | i | 19% | -3%
COCC(=O)Nc1sc2c(c1C(=O)OC)CCC(C)C2 (centres undefined) | -2% | 25µM* | -4% | i | ? | -5%
Cn1cccc1C(=O)N1CCC2(CCCN(c3cccc(-c4ccccc4)c3)C2)CC1 | 0% | -11% | 14% | i | -7% | 11%
CC(=O)OCC1OC(c2ccccc2)C(OC(C)=O)C(OC(C)=O)C1OC(C)=O (centres undefined) | -1% | 7% | -1% | i | -31% | -5%
CC(=O)Oc1cc(-c2coc3cc(OC(C)=O)c(OC(C)=O)c(OC(C)=O)c3c2=O)cc(OC(C)=O)c1OC(C)=O | 0% | 16µM* | -1%[3.08 µM] | . | -2% | .
O=C1c2ccccc2NC(c2ccc(Cl)cc2Cl)N1O (centres undefined) | -1% | 16µM* | -2% | i | 15% | -5%
COc1cc(-c2coc3cc(OC)c(OC)c(OC)c3c2=O)cc(OC)c1OC | 0% | 4% | 0%[3.08 µM] | . | -2% | .
O=C1c2ccccc2NC(c2ccncc2)N1c1ccccn1 (centres undefined) | -1% | 11% | -4% | i | 8% | -1%
CCn1c(SCC(=O)N2CCCC2)nnc1-c1ccc(S(=O)(=O)N2CCCCCC2)cc1 | -1% | -3% | 0% | i | -1% | -4%
Cc1ccccc1NC(=O)c1nc[nH]c1C(=O)NCc1ccccc1 | 0% | 23% | -1% | i | 25µM* | 3%
NCCOB(c1ccccc1)c1ccccc1 | -29% | 0.63µM* | 12% | ? | ? | -2%
Cc1nc2sc3c(c2c(=O)o1)CCCC3 | -1% | -3% | 1% | i | 6% | -7%
C[N+]1(C)CCc2cc(O)c(O)cc2[C@H]1Cc1ccc(O)c(O)c1 | 1%[15.4 µM] | ? | 0%[15.4 µM] | i | -8%[11.5 µM] | -13%[11.4 µM]
Cc1ccc(C2CC(=O)N3CN(c4ccc(Br)cc4)CSC3=C2C#N)o1 (centres undefined) | -4% | 2.5µM* | -2% | i | -16% | -11%
Cc1ccccc1C(=O)N1CCN(c2ccc(NC(=O)c3ccco3)cc2Cl)CC1 | -1% | -18% | 0% | i | 32µM* | -4%
Cc1ccccc1-c1nc(CS(=O)(=O)CC(=O)Nc2cc(F)ccc2F)c(C)o1 | -1% | -20% | 0% | i | 13µM* | 0%
Cc1ccc(S(=O)(=O)Nn2c(C)ccc2C)cc1 | 1% | 20µM* | 0% | i | -15% | -4%
CN(C)C(=O)c1ccc(-c2ccc3ncnc(NCc4cccs4)c3c2)cc1 | 1% | 24% | 3% | ? | 32µM* | -18%
NC(=O)c1sc(=S)n(-c2ccc(Br)cc2)c1N | -1% | 10µM* | -8% | i | ? | -7%
COc1ccccc1NC(=O)N(Cc1ccco1)Cc1cc2ccc(C)c(C)c2[nH]c1=O | -1% | -25% | 2% | i | -20% | 0%
